The structures appear in SMILES notation. Records with an inconclusive call do not appear. The source made the active and inactive calls. Unless noted, calls come from the whole dose curve; as a rule, active = well fitted curve in the direction sought with a large enough effect in the repeat runs; inconclusive = weak or mixed curves; inactive = no such curve, though single readings can be large; an effect the other way counts as inactive or inconclusive.

A short description of assay [1]: qHTS assay to identify aromatase inhibitors - cell viability counter screen (AID 743084).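 Note: cells stimulated with testosterone during compound exposure; nearly all actives have a fitted effect of over 55% in size.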
In assay [2] the target is Aryl hydrocarbon receptor (Homo sapiens) (UniProt P35869). Briefly: qHTS assay to identify small molecule that activate the aryl hydrocarbon receptor (AhR) signaling pathway (AID 743085).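 For activation: HG2L7.5c1 human HepG2 liver cells with stably integrated DRE-driven firefly reporter; series mostly up to about 70 µM.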 Note: nearly all actives have a fitted effect of over 15% in size. Note: potency is the fitted concentration of half-maximal effect. The gist of the method: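 Compounds were tested in HepG2 hepatocellular carcinoma cells harbouring a stably integrated luciferase gene under control of 20 DREs. Increased reporter signal after 24 h treatment at 37C was taken as AhR activation.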
For orientation: In qHTS, concentration-response curves come from the screen itself.

A short description of assay [3]: qHTS assay to identify small molecule that activate the aryl hydrocarbon receptor (AhR) signaling pathway - cell viability counter screen (AID 743086).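 Note: HepG2 liver cells carrying the AhR DRE luciferase reporter; series mostly up to about 70 µM; nearly all actives have a fitted effect of over 45% in size.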 In outline:
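HepG2-AhR-luc (HG2L7.5c1) cells, 4000/well, were preincubated 5 h at 37C, exposed to compound in qHTS format for 24 hr at 37C, then given CellTiter-Fluor for 30 min; viability was read as fluorescence in the reporter wells.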

In assay [4] the target is Peroxisome proliferator-activated receptor gamma (Homo sapiens) (UniProt P37231). Briefly: qHTS assay to identify small molecule antagonists of the peroxisome proliferator-activated receptor gamma (PPARg) signaling pathway (AID 743191; calls by dose curve; note: series mostly up to about 63 µM; nearly all actives have a fitted effect of over 30% in size). In outline:
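GeneBLAzer PPARg UAS-bla HEK293H cells carrying a UAS-driven beta-lactamase reporter were plated at 3000 cells/well, preincubated 5 h at 37C, then given compound for 17 h at 37C; LiveBLAzer B/G FRET substrate was read after 1 h at room temperature.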

Assay [5] can be described thus: qHTS assay to identify small molecule antagonists of the peroxisome proliferator-activated receptor gamma (PPARg) signaling pathway - cell viability counter screen (AID 743194). Note: nearly all actives have a fitted effect of over 55% in size. The gist of the method:
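PPARg-UAS-bla HEK293H cells were plated, rested 5 h at 37 C, then treated with compounds plus rosiglitazone (50 nM final) for 17 h at 37 C; viability was then read by CellTiter-Glo luminescence after 30 min at room temperature.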

A short description of assay [6]: qHTS assay for small molecule agonists of the antioxidant response element (ARE) signaling pathway (AID 743202; active = well fitted activation curve with a large enough effect in the signal ratio in the repeat runs, not every such curve was filed as active; the % refers to the signal ratio). The gist of the method: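 Read-out: LiveBLAzer B/G FRET substrate fluorescence after 2 h at room temperature, following 16 h compound treatment at 37 C of HepG2 cells carrying an ARE-driven beta-lactamase reporter.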
Assay [7] in a line: qHTS assay for small molecule agonists of the antioxidant response element (ARE) signaling pathway - cell viability counter screen (AID 743203; calls by dose curve; note: nearly all actives have a fitted effect of over 55% in size). The gist of the method: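 Following 16 hrs of compound treatment at 37C, HepG2 cells with an ARE-controlled beta-lactamase gene were lysed with CellTiter-Glo. Luminescence was read after 30 min at room temperature.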
The nature of assay [8]: qHTS assay for small molecule activators of the heat shock response signaling pathway - cell viability counter screen (AID 743209). Note: nearly all actives have a fitted effect of over 50% in size. In outline: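 Readout: CellTiter-Glo luminescence, 30 min at room temperature. System: HSE-bla HeLa cells, 1500/well, plated overnight. Treatment: compounds in DMSO, 5 h at 37 C.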
In assay [9] the target is Peroxisome proliferator-activated receptor gamma (Homo sapiens) (UniProt P37231). Briefly: qHTS assay to identify small molecule agonists of the peroxisome proliferator-activated receptor gamma (PPARg) signaling pathway (AID 743094; active = well fitted activation curve with a large enough effect in the signal ratio in the repeat runs, not every such curve was filed as active; the % refers to the signal ratio). The gist of the method: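 Compounds dissolved in DMSO were added to PPARg UAS-bla HEK293H cells for 17 h at 37C, and reporter expression was quantified by fluorescence intensity after 1 h with LiveBLAzer B/G FRET substrate.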

Assay [10] is described as follows: qHTS assay for small molecule activators of the heat shock response signaling pathway (AID 743210; active = well fitted activation curve with a large enough effect in the signal ratio in the repeat runs, with a control signal flat, not every such curve was filed as active; the % refers to the signal ratio; note: series mostly up to about 63 µM). In outline: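 HSE-bla HeLa cells (beta-lactamase reporter under heat shock response elements) were exposed to compounds for 5 h at 37 C, then loaded with LiveBLAzer B/G FRET substrate for 2.5 h at room temperature before fluorescence reading.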

Sequence of Aryl hydrocarbon receptor (Homo sapiens) (P35869 whole entry, looked up): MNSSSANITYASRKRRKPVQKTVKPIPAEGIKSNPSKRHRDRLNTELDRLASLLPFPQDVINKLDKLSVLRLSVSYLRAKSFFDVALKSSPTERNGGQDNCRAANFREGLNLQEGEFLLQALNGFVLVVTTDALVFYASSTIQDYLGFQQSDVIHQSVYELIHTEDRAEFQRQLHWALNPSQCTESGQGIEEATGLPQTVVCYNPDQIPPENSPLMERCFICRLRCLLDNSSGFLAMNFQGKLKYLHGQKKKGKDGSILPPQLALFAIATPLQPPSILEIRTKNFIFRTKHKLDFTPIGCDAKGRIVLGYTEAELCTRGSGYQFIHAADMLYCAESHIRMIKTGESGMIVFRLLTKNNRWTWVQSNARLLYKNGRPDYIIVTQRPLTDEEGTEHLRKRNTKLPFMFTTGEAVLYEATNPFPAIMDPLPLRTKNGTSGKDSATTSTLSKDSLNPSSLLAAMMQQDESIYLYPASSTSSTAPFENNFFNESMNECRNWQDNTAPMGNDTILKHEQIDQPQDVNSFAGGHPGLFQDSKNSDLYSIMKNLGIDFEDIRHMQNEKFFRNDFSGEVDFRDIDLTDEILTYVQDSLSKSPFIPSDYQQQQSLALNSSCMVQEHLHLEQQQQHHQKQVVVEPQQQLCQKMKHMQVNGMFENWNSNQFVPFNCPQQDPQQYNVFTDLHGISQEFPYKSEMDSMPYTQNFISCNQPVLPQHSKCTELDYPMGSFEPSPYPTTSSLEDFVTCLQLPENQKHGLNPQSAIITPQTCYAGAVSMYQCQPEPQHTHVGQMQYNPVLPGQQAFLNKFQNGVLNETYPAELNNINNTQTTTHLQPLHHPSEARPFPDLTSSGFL
Sequence of Peroxisome proliferator-activated receptor gamma (Homo sapiens) (P37231 whole entry, looked up): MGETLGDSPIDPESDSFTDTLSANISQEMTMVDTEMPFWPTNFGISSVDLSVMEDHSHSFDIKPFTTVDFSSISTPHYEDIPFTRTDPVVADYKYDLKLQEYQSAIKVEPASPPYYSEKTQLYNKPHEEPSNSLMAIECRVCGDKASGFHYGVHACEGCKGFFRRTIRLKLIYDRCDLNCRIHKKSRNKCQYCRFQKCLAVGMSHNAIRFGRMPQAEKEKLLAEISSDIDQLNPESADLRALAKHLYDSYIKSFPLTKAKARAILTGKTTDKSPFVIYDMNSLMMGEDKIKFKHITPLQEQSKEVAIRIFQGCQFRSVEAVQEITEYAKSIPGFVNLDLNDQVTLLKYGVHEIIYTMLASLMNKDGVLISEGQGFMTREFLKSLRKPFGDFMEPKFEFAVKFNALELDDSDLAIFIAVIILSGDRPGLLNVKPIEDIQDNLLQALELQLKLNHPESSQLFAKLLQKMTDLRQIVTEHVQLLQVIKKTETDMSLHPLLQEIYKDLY

For `CC(C)SCc1ccco1`, the Potency result in [1], in assay [2], in assay [3], in assay [4] and in [6] was “inactive” throughout. Further, the result in [5], in assay [7] and in [8] was inactive.
In the case of `CC(C)(C)c1ccc(C=O)cc1`, the Potency entry in assay [1], in [2], in [3] and in assay [6] was “inactive” in each case. The outcome in assay [9], in [5], in assay [7], in [8] and in assay [10] was inactive.
For `CCCCOC(=O)[C@@H](C)Oc1ccc(Oc2ccc(C(F)(F)F)cn2)cc1`, the Potency result in assay [1], in assay [2] and in assay [3] was “inactive” throughout. Besides, the outcome in assay [9], in [5], in [7] and in assay [10] was inactive.
As for `CO[Si](CCCCl)(OC)OC`, the Potency entry in assay [1], in assay [2] and in assay [3] was “inactive” in each case. Moreover, the result in assay [9], in assay [5], in assay [7], in [8] and in assay [10] was inactive.
`O=C(c1ccc2c(c1)C(=O)OC2=O)c1ccc2c(c1)C(=O)OC2=O`: the Potency entry in [1], in assay [2], in assay [3] and in [6] was “inactive” throughout. Besides, the result in assay [9] and in assay [7] was inactive.
Take `CCC(=O)OCCC(C)CCC=C(C)C` (centres undefined): the Potency entry in assay [1], in [2] and in assay [4] was “inactive” throughout. Besides, the compound was classed as inactive in assay [9], in assay [5], in assay [7], in assay [8] and in [10].
Take `CC(=O)Nc1ncc([N+](=O)[O-])s1`: the Potency entry in assay [1], in assay [2] and in [4] was “inactive” each time. Besides, the compound was called inactive in assay [9], in assay [5], in assay [7] and in assay [8].
With `CCN(Cc1cccc(S(=O)(=O)O)c1)c1ccccc1`, the Potency result in assay [1], in assay [2], in assay [3] and in assay [6] was “inactive” throughout. Further, the compound was classed as inactive in [5], in assay [7], in [8] and in [10].
For the compound `COc1cccc2sc(N)nc12`, the Potency result in assay [1], in assay [3] and in [6] was “inactive” each time. For the same compound, the Potency in assay [2] is 27.5 µM (active). Also, the compound was called inactive in assay [7] and in [8].
On to `CCCCCCCCCCCCCCCC(=O)NCCO`, for which the Potency result in [1], in assay [2], in [3] and in [4] was “inactive” throughout. In addition, the result in assay [5], in [7] and in assay [8] was inactive.
Take `C=C(C)C(=O)OCCCCCCOC(=O)C(=C)C`: the Potency result in [1], in [2], in assay [4] and in assay [6] was “inactive” in each case. For the same compound, the call in [9], in assay [5], in assay [7] and in assay [8] was inactive.
As to `CO[Si](CCCS)(OC)OC`, the Potency entry in assay [1], in assay [2], in [3] and in [4] was “inactive” throughout. For the same compound, the compound was classed as inactive in [5], in [7] and in assay [8].

The values are drawn from PubChem BioAssay (Tox21).
